Test results: the supplement of paper PMC8728848
The full list was thinned out, with the strongest signals kept by preference.

Legend:
Assay in all cases: glycan array binding signal (z-score within array); higher = stronger binding
Conditions in all cases: glycan notation: IUPAC condensed, linker removed
[1] = target: Fuc(a1-2)Gal(b1-3)GlcNAc(b1-3)[Gal(b1-4)GlcNAc(b1-6)]Gal(b1-4)Glc
Procedure, shortened: (§1)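 Glycan array data came from 3228 arrays in the Consortium for Functional Glycomics database, and only arrays with an available protein sequence were kept. Glycan names were put into IUPAC-condensed notation, and columns mapping to the same glycan were averaged. The binding signal is a within-array Z-score, averaged across arrays of one protein sequence run at different concentrations or buffers and across linkers. A negative Z-score can be read as non-binding.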

[2] = target: Fuc(a1-2)Gal(b1-4)GlcNAc(b1-2)Man(a1-3)[Fuc(a1-2)Gal(b1-4)GlcNAc(b1-2)Man(a1-6)]Man(b1-4)GlcNAc(b1-4)[Fuc(a1-6)]GlcNAc
Procedure, shortened: as §1

[3] = target: Fuc(a1-2)Gal(b1-4)GlcNAc(b1-3)Gal(b1-4)GlcNAc(b1-2)Man(a1-3)[Fuc(a1-2)Gal(b1-4)GlcNAc(b1-3)Gal(b1-4)GlcNAc(b1-2)Man(a1-6)]Man(b1-4)GlcNAc(b1-4)GlcNAc
Procedure, shortened: as §1

[4] = target: Fuc(a1-2)Gal(b1-4)GlcNAc(b1-3)[Fuc(a1-2)Gal(b1-4)GlcNAc(b1-6)]GalNAc
Procedure, shortened: as §1

[5] = target: Fuc(a1-2)Gal(b1-4)[Fuc(a1-3)]GlcNAc(b1-3)[Neu5Ac(a2-6)Gal(b1-4)GlcNAc(b1-6)]Gal(b1-4)Glc
Procedure, shortened: as §1

[6] = target: Fuc(a1-2)[Gal(a1-3)]Gal(b1-3)GlcNAc(b1-3)GalNAc
Procedure, shortened: as §1

[7] = target: Fuc(a1-2)[GalNAc(a1-3)]Gal(b1-3)GalNAc(b1-3)Gal(a1-4)Gal(b1-4)Glc
Procedure, shortened: as §1

[8] = target: Fuc(a1-2)[GalNAc(a1-3)]Gal(b1-3)GlcNAc(b1-2)Man(a1-3)[Fuc(a1-2)[GalNAc(a1-3)]Gal(b1-3)GlcNAc(b1-2)Man(a1-6)]Man(b1-4)GlcNAc(b1-4)GlcNAc
Procedure, shortened: as §1

[9] = target: Fuc(a1-2)[GalNAc(a1-3)]Gal(b1-4)[Fuc(a1-3)]GlcNAc
Procedure, shortened: as §1

[10] = target: Fuc(a1-2)[GalNAc(a1-3)]Gal(b1-4)[Fuc(a1-3)]GlcNAc(b1-3)GalNAc
Procedure, shortened: as §1

[11] = target: Fuc(a1-3)[Gal(b1-4)]Glc6S
Procedure, shortened: as §1

[12] = target: Fuc(a1-3)[Gal(b1-4)]GlcNAc(b1-6)GalNAc
Procedure, shortened: as §1

[13] = target: Fuc(a1-3)[Gal(b1-4)]GlcNAc(b1-6)[Gal(b1-3)GlcNAc(b1-3)]Gal(b1-4)Glc
Procedure, shortened: as §1

[14] = target: Fuc(a1-3)[Gal3S(b1-4)]GlcNAc6S
Procedure, shortened: as §1

[15] = target: Fuc(a1-3)[GalNAc(b1-4)]GlcNAc
Procedure, shortened: as §1

[16] = target: Gal(a1-3)Gal(b1-4)GlcNAc
Procedure, shortened: as §1

[17] = target: Gal(a1-4)Gal(b1-4)Glc
Procedure, shortened: as §1

[18] = target: Gal(b1-3)GalNAc(a1-3)[Fuc(a1-2)]Gal(b1-4)GlcNAc
Procedure, shortened: as §1

[19] = target: Gal(b1-4)GlcNAc(b1-2)[Gal(b1-4)GlcNAc(b1-6)]Man(a1-6)[GlcNAc(b1-4)][Gal(b1-4)GlcNAc(b1-2)[Gal(b1-4)GlcNAc(b1-4)]Man(a1-3)]Man(b1-4)GlcNAc(b1-4)[Fuc(a1-6)]GlcNAc
Procedure, shortened: as §1

[20] = target: Gal(b1-4)GlcNAc(b1-3)Gal(b1-4)GlcNAc(b1-2)Man(a1-3)[Gal(b1-4)GlcNAc(b1-3)Gal(b1-4)GlcNAc(b1-2)Man(a1-6)]Man(b1-4)GlcNAc(b1-4)GlcNAc
Procedure, shortened: as §1

[21] = target: Gal(b1-4)GlcNAc(b1-3)Gal(b1-4)GlcNAc(b1-3)Gal(b1-4)GlcNAc
Procedure, shortened: as §1

[22] = target: Gal(b1-4)GlcNAc(b1-3)Gal(b1-4)GlcNAc(b1-6)[Gal(b1-3)]GalNAc
Procedure, shortened: as §1

[23] = target: Gal(b1-4)GlcNAc(b1-6)GalNAc
Procedure, shortened: as §1

[24] = target: Gal3S6S(b1-4)GlcNAc
Procedure, shortened: as §1

[25] = target: GalNAc(b1-3)Gal(a1-4)Gal(b1-4)GlcNAc
Procedure, shortened: as §1

[26] = target: GalNAc(b1-4)GlcNAc
Procedure, shortened: as §1

[27] = target: Glc(a1-6)Glc(a1-6)Glc(a1-6)Glc
Procedure, shortened: as §1

[28] = target: GlcNAc(a1-4)Gal(b1-4)GlcNAc
Procedure, shortened: as §1

[29] = target: GlcNAc(b1-2)[GlcNAc(b1-4)]Man(a1-3)[GlcNAc(b1-4)][GlcNAc(b1-2)[GlcNAc(b1-6)]Man(a1-6)]Man(b1-4)GlcNAc(b1-4)[Fuc(a1-6)]GlcNAc
Procedure, shortened: as §1

[30] = target: GlcNAc(b1-2)[GlcNAc(b1-6)]Man(a1-6)[GlcNAc(b1-2)Man(a1-3)]Man(b1-4)GlcNAc(b1-4)[Fuc(a1-6)]GlcNAc
Procedure, shortened: as §1

[31] = target: GlcNAc(b1-3)Gal(b1-4)GlcNAc(b1-2)Man(a1-3)[GlcNAc(b1-3)Gal(b1-4)GlcNAc(b1-2)Man(a1-6)]Man(b1-4)GlcNAc(b1-4)GlcNAc
Procedure, shortened: as §1

[32] = target: GlcNAc(b1-3)Gal(b1-4)GlcNAc(b1-3)Gal(b1-4)GlcNAc(b1-3)GalNAc
Procedure, shortened: as §1

[33] = target: GlcNAc(b1-6)Gal(b1-4)GlcNAc
Procedure, shortened: as §1

[34] = target: Man(a1-2)Man(a1-2)Man(a1-3)Man
Procedure, shortened: as §1

[35] = target: Man(a1-3)[Man(a1-6)]Man(b1-4)GlcNAc(b1-4)[Fuc(a1-6)]GlcNAc
Procedure, shortened: as §1

[36] = target: Neu5Ac(a2-3)Gal(b1-4)GlcNAc(b1-2)[Neu5Ac(a2-3)Gal(b1-4)GlcNAc(b1-6)]Man(a1-6)[Neu5Ac(a2-3)Gal(b1-4)GlcNAc(b1-2)Man(a1-3)][GlcNAc(b1-4)]Man(b1-4)GlcNAc(b1-4)GlcNAc
Procedure, shortened: as §1

[37] = target: Neu5Ac(a2-3)Gal(b1-4)GlcNAc(b1-3)Gal(b1-4)GlcNAc
Procedure, shortened: as §1

[38] = target: Neu5Ac(a2-3)Gal(b1-4)GlcNAc(b1-3)Gal(b1-4)GlcNAc(b1-3)[Neu5Ac(a2-3)Gal(b1-4)GlcNAc(b1-3)Gal(b1-4)GlcNAc(b1-6)]GalNAc
Procedure, shortened: as §1

[39] = target: Neu5Ac(a2-3)Gal(b1-4)[Fuc(a1-3)]GlcNAc(b1-3)GalNAc
Procedure, shortened: as §1

[40] = target: Neu5Ac(a2-3)Gal(b1-4)[Fuc(a1-3)]GlcNAc(b1-6)[Gal(b1-3)]GalNAc
Procedure, shortened: as §1

[41] = target: Neu5Ac(a2-3)GalNAc
Procedure, shortened: as §1

[42] = target: Neu5Ac(a2-6)Gal(b1-4)GlcNAc(b1-2)Man(a1-3)[GlcNAc(b1-4)][Neu5Ac(a2-6)Gal(b1-4)GlcNAc(b1-2)Man(a1-6)]Man(b1-4)GlcNAc(b1-4)GlcNAc
Procedure, shortened: as §1

[43] = target: Neu5Ac(a2-6)Gal(b1-4)GlcNAc(b1-2)Man(a1-6)Man(b1-4)GlcNAc(b1-4)GlcNAc
Procedure, shortened: as §1

[44] = target: Neu5Ac(a2-6)Gal(b1-4)GlcNAc(b1-3)GalNAc
Procedure, shortened: as §1

[45] = target: Neu5Gc(a2-3)Gal(b1-4)GlcNAc(b1-3)Gal(b1-4)GlcNAc(b1-2)Man(a1-3)[Neu5Gc(a2-3)Gal(b1-4)GlcNAc(b1-3)Gal(b1-4)GlcNAc(b1-2)Man(a1-6)]Man(b1-4)GlcNAc(b1-4)GlcNAc
Procedure, shortened: as §1

B1: SRA-1 (Homo sapiens), P21757 (protein)
chain: MEQWDHFHNQQEDTDSCSESVKFDARSMTALLPPNPKNSPSLQEKLKSFKAALIALYLLVFAVLIPLIGIVAAQLLKWETKNCSVSSTNANDITQSLTGKGNDSEEEMRFQEVFMEHMSNMEKRIQHILDMEANLMDTEHFQNFSMTTDQRFNDILLQLSTLFSSVQGHGNAIDEISKSLISLNTTLLDLQLNIENLNGKIQENTFKQQEEISKLEERVYNVSAEIMAMKEEQVHLEQEIKGEVKVLNNITNDLRLKDWEHSQTLRNITLIQGPPGPPGEKGDRGPTGESGPRGFPGPIGPPGLKGDRGAIGFPGSRGLPGYAGRPGNSGPKGQKGEKGSGNTLTPFTKVRLVGGSGPHEGRVEILHSGQWGTICDDRWEVRVGQVVCRSLGYPGVQAVHKAAHFGQGTGPIWLNEVFCFGRESSIEECKIRQWGTRACSHSEDAGVTCTL
- glycan array binding signal (z-score) [1]: -0.462
- glycan array binding signal (z-score) [2]: -0.606
- glycan array binding signal (z-score) [3]: 0.064
- glycan array binding signal (z-score) [4]: 1.17
- glycan array binding signal (z-score) [5]: 0.274
- glycan array binding signal (z-score) [6]: -0.365
- glycan array binding signal (z-score) [7]: -0.415
- glycan array binding signal (z-score) [8]: 0.613
- glycan array binding signal (z-score) [9]: 1.28
- glycan array binding signal (z-score) [10]: 21.8
- glycan array binding signal (z-score) [11]: 1.43
- glycan array binding signal (z-score) [12]: -0.092
- glycan array binding signal (z-score) [13]: -0.456
- glycan array binding signal (z-score) [14]: 0.048
- glycan array binding signal (z-score) [15]: 1
- glycan array binding signal (z-score) [16]: -0.529
- glycan array binding signal (z-score) [17]: 4.58
- glycan array binding signal (z-score) [18]: 0.047
- glycan array binding signal (z-score) [19]: -0.205
- glycan array binding signal (z-score) [20]: 0.208
- glycan array binding signal (z-score) [21]: -0.32
- glycan array binding signal (z-score) [22]: -0.129
- glycan array binding signal (z-score) [23]: 0.967
- glycan array binding signal (z-score) [24]: 0.399
- glycan array binding signal (z-score) [25]: 1.15
- glycan array binding signal (z-score) [26]: 1.24
- glycan array binding signal (z-score) [27]: 0.295
- glycan array binding signal (z-score) [28]: -0.118
- glycan array binding signal (z-score) [29]: -0.311
- glycan array binding signal (z-score) [30]: 0.625
- glycan array binding signal (z-score) [31]: -0.204
- glycan array binding signal (z-score) [32]: 0.215
- glycan array binding signal (z-score) [33]: 0.773
- glycan array binding signal (z-score) [34]: -0.235
- glycan array binding signal (z-score) [35]: -0.293
- glycan array binding signal (z-score) [36]: -0.583
- glycan array binding signal (z-score) [37]: 0.027
- glycan array binding signal (z-score) [38]: 0.253
- glycan array binding signal (z-score) [39]: 1.05
- glycan array binding signal (z-score) [40]: 1.18
- glycan array binding signal (z-score) [41]: -0.364
- glycan array binding signal (z-score) [42]: -0.341
- glycan array binding signal (z-score) [43]: 0.243
- glycan array binding signal (z-score) [44]: -0.285
- glycan array binding signal (z-score) [45]: 0.684
